Data published in PubChem BioAssay (NCI).
Several values for one entry are separate records, joined by “and”; a condition that tells them apart may be missing. Identical values can stand only once. Compounds without any hit were thinned out: in the full panel of roughly 83,000, 20% have a hit.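 Cells were grown in 96-well plates and exposed to the test compound at a single concentration for 48 hours; results are reported as percent growth, with values below 10 considered active.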 Activity calls are given as the source filed them.

Key:
Experiment in all cases: NCI-60 one-dose screen, 48 h (100 = growth as untreated, 0 = no growth, -100 = all killed)
Conditions in all cases: 10 µM unless noted
[1] = system: SK-MEL-2 melanoma
[2] = system: EKVX NSCLC
[3] = system: SN12C renal
[4] = system: UO-31 renal
[5] = system: TK-10 renal
[6] = system: ACHN renal
[7] = system: CAKI-1 renal
[8] = system: A498 renal
[9] = system: CCRF-CEM leukemia
[10] = system: MOLT-4 leukemia
[11] = system: SR leukemia
[12] = system: RPMI-8226 leukemia
[13] = system: OVCAR-8 ovarian
[14] = system: OVCAR-5 ovarian
[15] = system: OVCAR-4 ovarian
[16] = system: SK-OV-3 ovarian
[17] = system: IGROV1 ovarian
[18] = system: OVCAR-3 ovarian
[19] = system: HS 578T breast
[20] = system: NCI/ADR-RES ovarian

Measured: growth

COc1ccccc1/C=C1\COc2ccc(O)cc2C1=O
active: [9] 6.4% | [12] 4.74%
inactive: [1] 93.5% | [2] 102% | [3] 72% | [4] 74.6% | [5] 93.3% | [6] 57.8% | [7] 68.1% | [8] 109% | [10] 21% | [11] 11.5% | [13] 49.4% | [14] 103% | [15] 81.2% | [16] 99.1% | [17] 84.7% | [18] 76.2% | [19] 83.5% | [20] 38.1%

O=C1OCC2=C1C(c1cccc([N+](=O)[O-])c1)c1cc3c(cc1N2CCO)CCC3 (stereo not given)
active: [8] -5.04% | [9] 7.25% | [13] 5.88% | [18] -1.17% | [20] 3.57%
inactive: [1] 17.7% | [2] 36.8% | [3] 36.3% | [4] 39% | [5] 60.1% | [6] 27.5% | [7] 31% | [10] 14% | [11] 15.2% | [12] 17% | [14] 43.5% | [15] 40% | [16] 27% | [17] 25.9% | [19] 21.9%

CC1=C2[C@@H](CC1)[C@]1(C)O[C@@](C3CC3)(C[C@H]1OC(=O)CO)[C@H]2OC(=O)/C=C/c1ccccc1
inactive: [1] 97.2% | [2] 87.7% | [3] 42.4% | [5] 106% | [7] 71.4% | [9] 90.3% | [10] 77.6% | [11] 80.4% | [12] 84.3% | [14] 96% | [15] 110% | [16] 99.3% | [17] 100% | [18] 95.2%
active: [4] -26% | [6] 9.75% | [8] -39.1% | [13] 8.13% | [19] -14.6% | [20] 2.55%

O=c1ccc2nc(-c3ccccn3)nn(-c3ccccc3)c-2c1
active: [5] -70.9% | [6] -84.7% | [9] 8.49% | [10] 5.56% | [11] 5.21% | [18] -21.9%
inactive: [1] 106% | [2] 115% | [3] 84.6% | [4] 40.1% | [7] 72.5% | [8] 91.9% | [12] 50.3% | [13] 87.1% | [14] 109% | [15] 81.8% | [16] 84.9% | [17] 87.9% | [19] 93.9% | [20] 98%

Cc1ccc(C(=O)c2ccc(CC(=O)N=Nc3c(O)[nH]c4ccc(OC(F)(F)F)cc34)n2C)cc1
inactive: [1] 95.9% | [2] 75.5% | [3] 95% | [4] 72.7% | [5] 137% | [6] 93.8% | [7] 91.1% | [8] 86.7% | [9] 99.1% | [10] 89.4% | [11] 102% | [12] 102% | [13] 94% | [14] 100% | [15] 118% | [16] 96.9% | [17] 85.2% | [18] 117% | [19] 94.5% | [20] 92.4%

CCCCn1c(C(=O)c2c[nH]c3ccccc23)n[nH]c1=S
inactive: [1] 91.9% | [2] 90.3% | [3] 90% | [4] 90.1% | [5] 132% | [6] 102% | [7] 79.3% | [8] 92.1% | [9] 91.3% | [10] 103% | [11] 91.7% | [12] 78.7% | [13] 93.1% | [14] 133% | [15] 92.4% | [16] 88.4% | [17] 87.7% | [18] 106% | [19] 91% | [20] 107%

O=C1OCC2=C1C(c1cccc(C(F)(F)F)c1)c1cc3c(cc1N2CCO)OCCO3 (stereo not given)
active: [9] 9.36% | [18] -4.23%
inactive: [1] 26.1% | [2] 49.1% | [3] 46% | [4] 47.4% | [5] 54.4% | [6] 33.7% | [7] 30.5% | [8] 16% | [10] 16.8% | [11] 13.3% | [12] 22.2% | [13] 11.4% | [14] 45.9% | [15] 66.3% | [16] 16.1% | [17] 38% | [19] 27.8% | [20] 22.2%

Nc1nc2c(s1)CCc1cn(S(=O)(=O)c3ccccc3)cc1-2
inactive: [1] 106% and 99.1% | [2] 95.8% | [3] 86.6% and 93.5% | [4] 54.5% and 84.5% | [5] 108% and 115% | [6] 95.9% and 101% | [7] 85.8% and 101% | [8] 80% and 73.5% | [9] 79.9% and 79.3% | [10] 84.3% and 91.6% | [11] 75.2% and 92.8% | [12] 98.9% and 91.4% | [13] 88.6% and 110% | [14] 102% and 104% | [15] 87.5% | [16] 106% and 109% | [17] 100% | [18] 96% and 108% | [19] 86.4% and 107% | [20] 91.9% and 103%

COc1ccc(/C=C2\COc3ccc(O)c(O)c3C2=O)c(OC)c1OC
inactive: [1] 70.3% | [2] 65.7% | [5] 45.1% | [6] 12.5% | [7] 39% | [8] 109% | [14] 36.2% | [15] 27.8% | [16] 67% | [17] 16.9% | [19] 27.9% | [20] 27%
active: [3] 0.808% | [4] -5.7% | [9] 3.07% | [10] 1.41% | [11] 9.47% | [12] -23.6% | [13] 8.41% | [18] 9.03%

CCN1C(=O)N(c2ccccc2)C2NC(=S)N(/N=C/C=C/c3ccccc3)C21 (stereo not given)
inactive: [1] 16.8% | [2] 23.2% | [3] 19.8% | [4] 35.5% | [5] 50.1% | [6] 21.7% | [7] 29.6% | [14] 59.7% | [15] 34.3% | [16] 24% | [17] 20.8% | [19] 16.1%
active: [8] 6.81% | [9] 3.8% | [10] 8.35% | [11] 7.28% | [12] -20.1% | [13] 5.29% | [18] 8.14% | [20] 2.91%

COc1cc(Nc2nc3ccccc3cc2C(=O)Nc2ccc(F)c(F)c2)cc(OC)c1OC
active: [6] 5.68% | [8] -3.64% | [20] 6.91%
inactive: [1] 48.2% | [2] 30% | [3] 12.5% | [4] 21.8% | [5] 47.8% | [7] 46.5% | [9] 24.7% | [10] 14.2% | [11] 29.6% | [12] 21.8% | [13] 15.5% | [14] 63.9% | [15] 23% | [16] 42.2% | [17] 30.8% | [18] 10.6% | [19] 61.2%

COc1cc(N=Nc2ccc(O)c3ncccc23)c2ncccc2c1
inactive: [1] 61.3% | [2] 65.8% | [3] 68.6% | [4] 16.6% | [5] 69.2% | [7] 17.3% | [8] 74.9% | [12] 31.7% | [13] 17.1% | [14] 59.8% | [15] 17.4% | [16] 43.3% | [17] 27.4% | [18] 30.3% | [19] 33.9%
active: [6] 4.47% | [9] 5% | [10] 6.75% | [11] 7.54% | [20] -1.77%

CCNC(=O)Nc1ncccc1OCc1ccc(F)cc1
inactive: [1] 99.8% | [2] 102% | [3] 107% | [4] 93.7% | [5] 92.8% | [6] 108% | [7] 90.1% | [8] 88.3% | [9] 101% | [10] 98% | [11] 105% | [12] 106% | [13] 109% | [14] 92.4% | [15] 96.4% | [16] 94.2% | [17] 102% | [18] 102% | [19] 112% | [20] 93.4%
